According to publication PMC7819943, “Rice protein-binding microarrays: a tool to detect cis-acting elements near promoter regions in rice”:
Whole data set: some 39,000 sequences, median “fluorescence intensity (a.u.)” near 4,300, cut for the highest 2% near 39,000. The sample as a whole holds a higher share of the highest values than the screen did.

Biological target: T1, OsSMF1 (Oryza sativa, UniProt Q6ZLB0 1-436)
T1 sequence: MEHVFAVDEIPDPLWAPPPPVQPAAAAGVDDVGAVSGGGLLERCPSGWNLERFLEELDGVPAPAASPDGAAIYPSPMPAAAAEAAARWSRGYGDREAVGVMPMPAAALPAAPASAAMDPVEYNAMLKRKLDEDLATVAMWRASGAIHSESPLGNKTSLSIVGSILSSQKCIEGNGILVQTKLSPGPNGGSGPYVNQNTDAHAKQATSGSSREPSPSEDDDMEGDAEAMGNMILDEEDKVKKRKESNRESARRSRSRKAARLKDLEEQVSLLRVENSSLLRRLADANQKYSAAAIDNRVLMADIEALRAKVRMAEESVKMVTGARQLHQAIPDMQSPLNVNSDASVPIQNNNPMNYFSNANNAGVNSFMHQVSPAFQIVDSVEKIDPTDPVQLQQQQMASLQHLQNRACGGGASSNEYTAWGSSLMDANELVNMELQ
Experiment: protein-binding microarray (RPBM); PBS, 2% BSA, 51.3 ng/ul salmon testes DNA, 50 uM zinc acetate, 200 nM TF, 25 C, 1 h; high values mean tight binding
Conditions: protein: recombinant; tags: N-terminal polyhistidine and DsRed monomer fusion (pET32a); chain copies: 2; label: CyDye5-dUTP incorporated in the synthesized complementary strand; 3' TTTTT single-stranded linker to array surface; dsDNA, one strand shown
Outline: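 For the binding signal, per-feature fluorescence intensity was read in arbitrary units on an Axon 4000B scanner. Before scanning, a 2% BSA-blocked custom Agilent array made double-stranded with Cy5-dUTP was washed after 1 h at 25 °C with 200 nM protein and 50 µM zinc acetate. The proteins were Ni–NTA-purified transcription factors with N-terminal polyhistidine and DsRed fusions, expressed in E. coli BL21-CodonPlus.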

| Sequence | binding signal |
| --- | --- |
| CGGATTCTCGTCGGCTTCGGCGACCGGAAGAGGAGAGGAGCGGAGTCACCTAGTGCAG | 3230 fluorescence intensity (a.u.) |
| GCAACCACCGTGACGCCGCCGCGCGCCCACTGGAACACGTCGGAGTCACCTAGTGCAG | 5010 fluorescence intensity (a.u.) |
| CCTTTCCGATTACGTGTTGGACCTTGACCCTAGGCCATATCGGAGTCACCTAGTGCAG | 49700 fluorescence intensity (a.u.) |
| ACCGGGTCGCGCGCGTCGTTGAAACGTCACACCTAGCTAACGGAGTCACCTAGTGCAG | 4280 fluorescence intensity (a.u.) |
| AGTAGTGAGGTTGAGGCATAAGTACATTGAATTGAATTGACGGAGTCACCTAGTGCAG | 44100 fluorescence intensity (a.u.) |
| ATCCATAACTATGTAACGTCATAGCCACCCAGCCTCGCTTCGGAGTCACCTAGTGCAG | 5580 fluorescence intensity (a.u.) |
| CGCCAGCCACCTCCGGCGCCGTTCGCCAGCCACCACGCGCCGGAGTCACCTAGTGCAG | 37900 fluorescence intensity (a.u.) |
| CGGTCCGGGCGATTTGACCGGTCAAAAGGCGTGGCCACGACGGAGTCACCTAGTGCAG | 3850 fluorescence intensity (a.u.) |
| TGGCAAATCTCATCAGCAACAGGGACCTCTTGGTGTGACTCGGAGTCACCTAGTGCAG | 4290 fluorescence intensity (a.u.) |
| CGCTCCTCGCCGCCTTGAACCTCACAGCGAAACCTGATCACGGAGTCACCTAGTGCAG | 3270 fluorescence intensity (a.u.) |
| CTGCTGCCGTCGCAGAAGGTGCTGACATGGCCAGGGGTGGCGGAGTCACCTAGTGCAG | 45300 fluorescence intensity (a.u.) |
| GCCAGGTGGGCTGGCGCTGAGTGTCCCACGGTCAGCGCCACGGAGTCACCTAGTGCAG | 4010 fluorescence intensity (a.u.) |
| GGAAGCGCCAGCCAGCGCTCGCCGTTGTCACCTGTCACACCGGAGTCACCTAGTGCAG | 3480 fluorescence intensity (a.u.) |
| GTTTTGGCTGACGTGGCGCCTACGTGGTTTGTTTGACCTACGGAGTCACCTAGTGCAG | 37300 fluorescence intensity (a.u.) |
| GCGGGCGCACGGGTGGGTGGTGTTCTGGGGCGGAGGCAGCCGGAGTCACCTAGTGCAG | 3310 fluorescence intensity (a.u.) |
| CCATCCCATGGTGGGCCGGTTAGTTCTGTTCCTGGGCCATCGGAGTCACCTAGTGCAG | 64400 fluorescence intensity (a.u.) |
| TCCGTCGCGATTCGCCACCTCGCCCTCGTCTCGTTTTAGCCGGAGTCACCTAGTGCAG | 3450 fluorescence intensity (a.u.) |
| TATGGTGATCCTAGCGATGAAACCGCCTAGCCCCGTTAGGCGGAGTCACCTAGTGCAG | 64600 fluorescence intensity (a.u.) |
| AACTTTCATAAGCAAAATATCAAACGACTTATAATTTTATCGGAGTCACCTAGTGCAG | 26300 fluorescence intensity (a.u.) |
| CCTCCTCGCTGCCCAGCCACCGCCGCCCTCCCGTCCCGCGCGGAGTCACCTAGTGCAG | 3490 fluorescence intensity (a.u.) |
| AGCTTCAGGAGTTCTTGTCACGTCTCGAGGAAGAGAGGCTCGGAGTCACCTAGTGCAG | 3740 fluorescence intensity (a.u.) |
| TCCCTCCTCCCCGTCGTCACAAGCCACGTCATCGATCCGCCGGAGTCACCTAGTGCAG | 40000 fluorescence intensity (a.u.) |
| AAAGGAAAGGCGCGTCACGGCGTCAGACGAGACGACGACGCGGAGTCACCTAGTGCAG | 3340 fluorescence intensity (a.u.) |
| CTATACTATTAATATATGGTCTCATCTGTCATACATATATCGGAGTCACCTAGTGCAG | 3830 fluorescence intensity (a.u.) |

| Sequence | binding signal |
| --- | --- |
| GCAGAGGAACCTTGGTAGTAGTATTTGGTTTCTCAGAAGTCGGAGTCACCTAGTGCAG | 52600 fluorescence intensity (a.u.) |
| GAATCCATCGACACGTTTCTTTCGTCAGAACAGTGTCCGTCGGAGTCACCTAGTGCAG | 3420 fluorescence intensity (a.u.) |
| CGTAGGCTCGTCGCGGCCACGTACGCCATCCCGAGCTCGGCGGAGTCACCTAGTGCAG | 6280 fluorescence intensity (a.u.) |
| TGGGTCCCTCCATGCTGAGTCAGCTTGTCAATCGGGTCAACGGAGTCACCTAGTGCAG | 21900 fluorescence intensity (a.u.) |
| ATCGGCAAACGCGTTCCACCAAAACCCTCCACGTCAGCATCGGAGTCACCTAGTGCAG | 29800 fluorescence intensity (a.u.) |
| CAGAGGCAAACGTACGTGGAGGCAGGAGGAGTGGTCACCGCGGAGTCACCTAGTGCAG | 4440 fluorescence intensity (a.u.) |
| TTCATATTTATTTGATGACGTGGCTAATCCTGGTCGGATCCGGAGTCACCTAGTGCAG | 40700 fluorescence intensity (a.u.) |
| TGGAGGTTATGAATCATACTCGGACGATAGTTAAGGGAGTCGGAGTCACCTAGTGCAG | 49700 fluorescence intensity (a.u.) |
| ACTGACATCGAGGCCCCACGTGTCAGTGACCCAGTTCTTTCGGAGTCACCTAGTGCAG | 13400 fluorescence intensity (a.u.) |
| AGGGGCGGAGGGCAGCGATTTTGGTTGGTAGTAGTACGGGCGGAGTCACCTAGTGCAG | 3610 fluorescence intensity (a.u.) |
| GCGGCGCGACAGCGACAAAGCGCACGCGCGCGGCGAGCTGCGGAGTCACCTAGTGCAG | 30800 fluorescence intensity (a.u.) |
| GATGTGCGATAGCAGAATGGTGCTAAGTGAGTCACATCGTCGGAGTCACCTAGTGCAG | 3970 fluorescence intensity (a.u.) |
| AGCAAACATAATTAACATATATATAATAAAGCTCAAAGAGCGGAGTCACCTAGTGCAG | 3780 fluorescence intensity (a.u.) |
| CCTTCCGTTCGACGCGACACGCGAGTCATTGCTGCCACCACGGAGTCACCTAGTGCAG | 3680 fluorescence intensity (a.u.) |
| GTAGTACCATGTATTAGATGGACTTCTCCACGTTTCTCTGCGGAGTCACCTAGTGCAG | 4980 fluorescence intensity (a.u.) |
| CGACATTAAAGATTATGAATATTATGGGCAAATATAGGTCCGGAGTCACCTAGTGCAG | 57600 fluorescence intensity (a.u.) |
| TCATCATCATCATCATTATTAAAGTAAATTTCAGAAAACTCGGAGTCACCTAGTGCAG | 21600 fluorescence intensity (a.u.) |
| AACATATTAGAATATCGGTCTTAAATTAAATCCCATATAACGGAGTCACCTAGTGCAG | 29100 fluorescence intensity (a.u.) |
| CGCGCCATCGGCACGCTGGGCCAACACGGCACGGTGGACCCGGAGTCACCTAGTGCAG | 3820 fluorescence intensity (a.u.) |
| AAACTTCTCTTCAGATAAAGATTTACTACCGTGTCAAATTCGGAGTCACCTAGTGCAG | 3800 fluorescence intensity (a.u.) |
| CACTGCCCATTCGCCACGTCCCCTAACGCTCCAGGTTTATCGGAGTCACCTAGTGCAG | 11800 fluorescence intensity (a.u.) |
| AAACCCGGAGAGAGTGGTGTTCGTGGACGTCACCCCATTTCGGAGTCACCTAGTGCAG | 4440 fluorescence intensity (a.u.) |
| TTTAGAATACTGCTCATACGTCAGTAACAAAGTCACACGACGGAGTCACCTAGTGCAG | 3880 fluorescence intensity (a.u.) |
| GGGCGTTGCGGCCGTCACACGTGGTATGGGAGGGCGCCGCCGGAGTCACCTAGTGCAG | 5820 fluorescence intensity (a.u.) |
